# Screening data deposited in PubChem BioAssay by several laboratories.
# DNMT1 block – inhibitors of human DNMT1. DNMT1 molecular beacon, Hinp1I cleavage, fluorescence. actives 0.83% (n = 360,000). inhibition (reported as % activation of signal), % at 10 µM. AID 588458. P26358; in the data active = inhibition above about 50%
# Target sequence (P26358 504-1616 limits assumed): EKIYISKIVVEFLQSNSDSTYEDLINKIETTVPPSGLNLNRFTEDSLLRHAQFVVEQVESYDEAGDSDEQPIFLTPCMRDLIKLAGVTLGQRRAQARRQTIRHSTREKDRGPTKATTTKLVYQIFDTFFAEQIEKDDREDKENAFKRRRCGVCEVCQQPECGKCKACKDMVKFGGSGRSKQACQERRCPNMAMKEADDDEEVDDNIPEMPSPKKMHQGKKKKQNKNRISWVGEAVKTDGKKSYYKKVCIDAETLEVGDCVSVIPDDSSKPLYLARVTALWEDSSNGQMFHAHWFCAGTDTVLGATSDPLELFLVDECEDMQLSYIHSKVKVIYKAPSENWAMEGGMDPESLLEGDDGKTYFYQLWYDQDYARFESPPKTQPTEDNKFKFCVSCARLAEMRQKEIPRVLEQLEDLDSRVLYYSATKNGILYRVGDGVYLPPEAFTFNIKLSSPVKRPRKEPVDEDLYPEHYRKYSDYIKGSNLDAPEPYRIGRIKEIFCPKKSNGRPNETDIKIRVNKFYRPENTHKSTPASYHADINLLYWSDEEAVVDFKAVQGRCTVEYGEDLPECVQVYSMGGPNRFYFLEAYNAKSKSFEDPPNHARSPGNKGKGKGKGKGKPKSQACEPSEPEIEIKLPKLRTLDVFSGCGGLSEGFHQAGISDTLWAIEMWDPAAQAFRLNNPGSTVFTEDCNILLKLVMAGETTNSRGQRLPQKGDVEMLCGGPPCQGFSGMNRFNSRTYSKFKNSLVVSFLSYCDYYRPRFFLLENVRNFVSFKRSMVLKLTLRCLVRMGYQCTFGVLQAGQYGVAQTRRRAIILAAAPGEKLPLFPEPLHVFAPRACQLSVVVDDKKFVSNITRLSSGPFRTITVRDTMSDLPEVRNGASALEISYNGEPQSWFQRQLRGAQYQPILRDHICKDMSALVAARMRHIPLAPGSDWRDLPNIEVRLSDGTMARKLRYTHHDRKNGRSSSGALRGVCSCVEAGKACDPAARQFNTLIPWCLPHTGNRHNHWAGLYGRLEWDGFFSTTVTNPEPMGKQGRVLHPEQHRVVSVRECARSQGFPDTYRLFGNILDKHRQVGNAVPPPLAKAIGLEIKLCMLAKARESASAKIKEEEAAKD
# LEDGF integ inh – blocks HIV-1 LEDGF/p75-dependent DNA integration; TR-FRET IN-LEDGF/p75 DNA integration, Eu/Cy5; inhibition, % at 3.7 µM; actives 0.64% (n = 370,000); AID 743269;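 active = inhibition above the screen-wide mean plus 3 SD, cut at about 13% in these data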;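 note: signal is the Cy5 over europium emission ratio at 671 and 618 nm; 0% = plate median of compound wells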
# rCAG RNA binder – molecules binding r(CAG) RNA repeats; AID 651821; r(CAG) RNA repeat, TO-PRO-1 dye displacement fluorescence; actives 1.3% (n = 370,000); inhibition, % at 3 µM;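 active = inhibition above the plate cutoff, the mean of all test compounds on that plate plus 3 SD, cut at about 35% in these data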;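 note: 0% = DMSO alone and 100% = 100 µM mitoxantrone as full dye displacement; higher means more dye released from RNA so lower well fluorescence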
# UHRF1 binding – UHRF1 methyl-DNA binding inhibition; Q96T88; UHRF1 binding to methylated oligo, TR-FRET; inhibition, % at 4.4 µM; actives 0.75% (n = 370,000); AID 687016; in the data active = inhibition above about 21%;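 note: UHRF1 SRA domain binding a hemimethylated CpG hairpin DNA probe; 0% = median of test compound wells and 100% = reference inhibitor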
# PG9 Ab binder – small molecules binding HIV-1 gp120 antibody PG9; TR-FRET gp120-PG9 antibody binding; inhibition, % at 6.7 µM; AID 624416; actives 0.43% (n = 360,000); in the data active = inhibition above about 8.5%
# MBD2 inh – blocks human MBD2 binding to methylated DNA; TR-FRET, MBD2 binding to methylated oligonucleotide; AID 686964; actives 0.31% (n = 370,000); inhibition, % at 4.4 µM; in the data active = inhibition above about 13%
# DNMT1 inh conf – DNMT1 inhibition confirmation, single concentration | AID 602385 | DNMT1 molecular beacon HinP1I cleavage, fluorescence | actives 8% (n = 2,300) | shares compounds with DNMT1 block | inhibition, % at 10 µM;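 active = average inhibition of at least 30% in the single-concentration confirmation test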
# DNMT1 interf – counter-screen for DNMT1 inhibitors: spectral interference. shares compounds with DNMT1 block. DNMT1 molecular beacon spectral interference counterscreen, fluorescence 485/520. activation (fluorescence interference), % at 10 µM. actives 1% (n = 2,300). AID 602387;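 active = activation of at least 30% at 10 µM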;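 note: DNMT1 catalytic domain with a HinP1I cleavage step and a FAM/dabcyl DNA beacon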
# Starred values were filed as active, the others as inactive; . = no result shown. Compounds with a hit are over-represented: about 3.5% of the library has one in this group of screens.
SMILES,DNMT1 block,LEDGF integ inh,rCAG RNA binder,UHRF1 binding,PG9 Ab binder,MBD2 inh,DNMT1 inh conf,DNMT1 interf
CC1CCCCC1N(C(=O)c1cc(C2CC2)on1)C1CCCCC1 (stereo not given),.,0,-1,-1,.,-3,.,.
O=C(COC(=O)c1ccc2c(c1)OCCO2)NC1CCCCC1,-2,-4,2,0,-1,5,.,.
CC1(OC(=O)CCc2ccccc2)C(=O)C=C2C=C(c3ccc(C#N)cc3)N(C3CCCCC3)C=C2C1=O (stereo not given),-4,1,16,6,0,-6,.,.
CC(C)(C)c1ccc(-c2nnc(SCC(=O)NC3CC3)o2)cc1,4,3,0,1,0,-3,.,.
COc1cc(/C=N/NC(=O)c2nnn(-c3nonc3N)c2C)ccc1OCc1ccc(Cl)cc1,58*,-1,2,-1,2,3,-1,-1
N#C/C(=C\c1c(N2CCC(C(N)=O)CC2)nc2ccccn2c1=O)C(=O)NCc1ccco1,64*,1,2,-2,1,-1,6,3
O=C(Nc1nc2ccc(F)cc2s1)C1CCN(S(=O)(=O)c2cc([N+](=O)[O-])ccc2Cl)CC1,27,3,21,2,-4,0,.,.
COc1ccc(NC(=O)CSc2nnc(N)s2)c([N+](=O)[O-])c1,0,0,0,-1,1,0,.,.
O=C(NCCc1ccc(F)cc1)C(=O)NCC1CCCN1S(=O)(=O)c1cccs1 (stereo not given),3,0,-1,-4,1,1,.,.
COc1ccc([C@H]2N[C@]3(CCCN(Cc4ccco4)C3=O)[C@H]3C(=O)N(Cc4ccccc4)C(=O)[C@@H]23)cc1,4,2,8,2,-1,1,.,.
Cc1cccc(NC(=O)CSCC(=O)Nc2cc(Cl)ccc2N2CCN(C)CC2)c1,-1,-1,-5,0,0,3,.,.
O=C(CN1CCN(c2ccc(O)cc2)CC1)Nc1ccc2c(c1)OCCCO2,-9,3,17,-4,8,-12,.,.
NC(=O)CC(NC(=O)Cc1cccc2ccccc12)c1ccc(NCCOc2ccccc2)c([N+](=O)[O-])c1 (stereo not given),51*,1,16,-1,-2,-6,1,-2
Cc1ccc(C(=O)NCCN(C)C)c(C)c1,-3,-3,-1,4,3,7,.,.
COc1ccc(C(=O)c2sc(Nc3ccccc3)nc2N)cc1,89*,-2,5,-2,0,-2,2,5
CCNC(=S)N/N=C/c1c(Cl)cccc1Cl,1,-3,0,-3,-3,-3,.,.
O=C1Nc2ccccc2SC(c2ccccc2)C1O (stereo not given),99*,-1,22,2,-1,1,14,-1
CCCCCCCCN1C(=O)[C@H](CC(=O)NCCCOCCCC)C[C@@]2(C(=O)OC)CC(C)(C)CC=C12,.,-3,2,0,-1,0,.,.
CC1=C(C(=O)Nc2ccc(C)cc2C)C(c2ccc(Cl)cc2)n2nc(C(=O)OC(C)C)nc2N1 (stereo not given),57*,-2,-2,8,2,6,2,0
O=C(N/N=C/c1ccc(O)c([N+](=O)[O-])c1)C(O)(c1ccccc1)c1ccccc1,-2,2,26,0,-3,-7,.,.
O=P(c1ccccc1)(c1ccccc1)c1cc(S(=O)(=O)O)ccc1O,83*,2,4,27*,-1,6,3,-1
Cc1ccc(-c2nn(CC(=O)NCc3cc(-c4nn(C)c(=O)c5ccccc45)ccc3C)c(=O)c3ccccc23)cc1,57*,1,3,0,0,-4,0,-5
O=C(NNC(=O)c1cc2cc3ccccc3nc2s1)c1cccc(C(F)(F)F)c1,51*,2,6,0,-1,3,1,4
CCc1ccc([C@H]2C(C(=O)O)=C[C@@H](CC)N2S(=O)(=O)c2ccc(C)cc2)cc1,74*,-1,21,0,-4,5,4,1
COc1cccc(-c2cnc(C(O)c3ccc(Cl)c(F)c3)[nH]2)c1 (stereo not given),0,-4,0,2,1,3,.,.
SMILES,DNMT1 block,LEDGF integ inh,rCAG RNA binder,UHRF1 binding,PG9 Ab binder,MBD2 inh,DNMT1 inh conf,DNMT1 interf
CC1CCCC(C)N1C(=O)COC(=O)CNS(=O)(=O)c1ccc2ccccc2c1 (stereo not given),-2,5,2,2,-2,1,.,.
COC(=O)c1cn(-c2ccc3c(c2)[C@@]2(CC(=O)N(C)C2c2ccccc2)C(=O)N3CC(C)C)nn1 (stereo not given in full),.,3,-2,2,.,-1,.,.
O=C1c2ccccc2-c2c1c1ccccc1c(=O)n2-c1ccccc1,50,-2,3,1,2,1,2,4
O=C(Nc1ccccc1)c1nc[nH]c1C(=O)NCCCCNC(=O)c1[nH]cnc1C(=O)Nc1ccccc1,-15,-1,2,-3,-1,-3,.,.
COc1cccc(OC)c1OC(=O)C1CC(=O)N(c2ccc3c(c2)OCCO3)C1 (stereo not given),53*,3,4,4,-1,7,2,0
CC1CCCC(NC(=O)COC(=O)c2cc(S(=O)(=O)N3CCOCC3)ccc2F)C1C (stereo not given),4,2,0,3,0,-5,.,.
Cc1nc(CN(C)c2ncnc3ccc(-c4ccc5c(c4)OCO5)cc23)cs1,3,1,4,-5,-1,0,.,.
CCc1ccc2c(c1)c1nc(C)sc1n2CC,51*,0,1,-5,0,-4,3,3
Cc1ccc(C2(C(F)(F)F)NC(=O)N3CCN=C3S2)cc1 (stereo not given),95*,1,4,-1,1,-1,4,5
Cc1ccc(-c2ccc(C(=O)O)c(C)n2)cc1,-2,0,-1,-1,2,-7,.,.
Cc1cc(C)n2c(NC3CCCCC3)c(CC(C)C)nc2n1,.,-10,4,-2,-2,1,.,.
COc1cc(/C=C(/C#N)c2nc3ccccc3[nH]2)ccc1OCC(=O)Nc1ccccc1C,52*,-5,5,4,-3,0,-1,-1
COC(=O)c1ccc(-c2nc3cc(Cl)c(N)cc3s2)cc1,56*,-4,1,2,-2,-9,1,7
COc1cc(/C=C2\SC(=O)N(c3ccc(Cl)cc3)C2=O)cc([N+](=O)[O-])c1O,86*,-3,34,-2,-3,0,-2,-5
O=C(N/N=C/c1ccc(F)cc1)c1c(O)c2ccccc2[nH]c1=O,54*,1,3,-1,-2,-4,3,-6
Cc1cc(C(=O)Nc2ccc(S(=O)(=O)Nc3onc(C)c3C)cc2)cs1,3,3,10,-4,1,-6,.,.
